Reference: PubChem BioAssay (NCATS)
Inconclusive results are not listed. The source made the active and inactive calls. Unless noted, calls follow the shape of the dose curve; as a rule, active = well fitted curve in either direction with a large enough effect (not every such curve was filed as active); inconclusive = small, poorly fitted or top-dose-only effect, or another doubt; inactive = flat fitted curve, though single readings scatter.

What was measured:
[1] = molecular target: Lysosomal acid glucosylceramidase (Homo sapiens) (UniProt P04062); assay: Glucocerebrosidase-p2 (AID 348; in the data active = potency below about 10 µM; also: potency is read from the fitted curve at half-maximal effect); conditions: purified GBA, blue fluorogenic substrate, 40 min
Sequence of Lysosomal acid glucosylceramidase (Homo sapiens) (P04062 whole entry, looked up): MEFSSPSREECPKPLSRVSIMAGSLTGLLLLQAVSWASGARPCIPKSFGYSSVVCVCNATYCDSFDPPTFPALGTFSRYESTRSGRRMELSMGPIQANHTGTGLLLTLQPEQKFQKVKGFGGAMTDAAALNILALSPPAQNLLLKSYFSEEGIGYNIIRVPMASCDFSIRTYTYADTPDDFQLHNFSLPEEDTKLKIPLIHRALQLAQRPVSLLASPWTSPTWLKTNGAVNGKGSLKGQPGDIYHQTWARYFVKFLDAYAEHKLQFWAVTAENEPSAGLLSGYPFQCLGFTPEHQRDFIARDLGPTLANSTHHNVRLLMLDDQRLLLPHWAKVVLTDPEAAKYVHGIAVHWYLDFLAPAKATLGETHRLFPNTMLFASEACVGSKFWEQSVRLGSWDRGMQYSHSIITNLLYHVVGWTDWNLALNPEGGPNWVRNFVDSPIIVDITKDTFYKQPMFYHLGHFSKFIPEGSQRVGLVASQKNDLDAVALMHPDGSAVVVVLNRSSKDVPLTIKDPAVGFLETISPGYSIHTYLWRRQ
Procedure, shortened: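 Normal human glucocerebrosidase (0.2 nM) with blue fluorogenic substrate (80 uM final) in citrate/phosphate pH 5.9 with 10mM sodium taurocholate, 0.01% tween-20; 40 min RT, NaOH/glycine stop; fluorescence Ex 365/Em 440; AC50 from a titration from 0.6 nM upwards.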

[2] = AP1 Signaling Pathway (AID 357); conditions: ME-180 AP-1-bla reporter, EGF-induced, beta-lactamase ratio, 5 h; at 7.69 µM (top of the series) unless noted;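 also: ME-180 reporter cells stimulated with EGF at its EC50 level; % is scaled to controls: 0 for no effect and ±100 for the full control effect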
Procedure, shortened: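 A ratiometric CCF4 readout (405 nm excitation; 460 and 530 nm emission) quantified AP-1-driven beta-lactamase in ME-180 cells after 5 h with compound and EC50 EGF; AC50 values were derived for activators and inhibitors.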

[3] = molecular target: Cytochrome P450 1A2 (Homo sapiens) (UniProt P05177); assay: p450-cyp1a2 (AID 410; calls by dose curve; also: potency is read from the fitted curve at half-maximal effect;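 as to activity change, negative = inhibition: -100% = full effect of reference inhibitor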); conditions: recombinant CYP1A2, luciferin-ME demethylation, luminescence; series mostly up to 11.4 µM
Sequence of Cytochrome P450 1A2 (Homo sapiens) (P05177 whole entry, looked up): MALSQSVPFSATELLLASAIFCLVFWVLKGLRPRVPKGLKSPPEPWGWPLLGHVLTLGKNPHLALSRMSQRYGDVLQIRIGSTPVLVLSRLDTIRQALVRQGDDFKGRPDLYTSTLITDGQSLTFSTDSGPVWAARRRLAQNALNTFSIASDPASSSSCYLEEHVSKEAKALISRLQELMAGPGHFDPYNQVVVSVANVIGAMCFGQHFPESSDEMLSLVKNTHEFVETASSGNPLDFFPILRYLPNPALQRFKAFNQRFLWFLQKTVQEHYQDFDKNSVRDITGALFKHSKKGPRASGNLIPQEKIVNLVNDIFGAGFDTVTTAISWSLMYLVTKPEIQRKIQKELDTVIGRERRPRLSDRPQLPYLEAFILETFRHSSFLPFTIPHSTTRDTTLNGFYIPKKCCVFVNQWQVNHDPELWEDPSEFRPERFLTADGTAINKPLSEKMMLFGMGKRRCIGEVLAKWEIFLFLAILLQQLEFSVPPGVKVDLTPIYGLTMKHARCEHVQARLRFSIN
Procedure, shortened: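 Read-out is luminescence from luciferin produced by CYP1A2 demethylation of Luciferin-ME (100uM, at Km). Detection reagent stopped the 60 min NADPH-dependent reaction; signals were normalized to 57 uM furafylline.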

[4] = NFAT Signaling Pathway (AID 444); conditions: Jurkat NFAT-bla M1, carbachol, beta-lactamase ratio, 5 h; at 7.69 µM (top of the series) unless noted;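 also: carbachol stimulus at about its EC50 of 1 µM final; % is scaled to controls: 0 for no effect and ±100 for the full control effect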
Procedure, shortened: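 Read-out: CCF4 FRET ratio (460 nm/530 nm) after 1 h RT dye loading, used for %activity and AC50 from titration series. Cells: Jurkat NFAT-β-lactamase/M1 line, treated with compound plus 1 uM carbachol for 5 h, 37 °C.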

[5] = molecular target: Glucocorticoid receptor (Homo sapiens) (UniProt P04150); assay: GR-GFP Redistribution (AID 450;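 active = compounds whose dose series gives a full or clear partial fitted curve of increased nuclear translocation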; also: potency is read from the fitted curve at half-maximal effect); conditions: U2OS GR-GFP nuclear translocation, laser cytometry, 2 h
Sequence of Glucocorticoid receptor (Homo sapiens) (P04150 whole entry, looked up, the tested form may be a part): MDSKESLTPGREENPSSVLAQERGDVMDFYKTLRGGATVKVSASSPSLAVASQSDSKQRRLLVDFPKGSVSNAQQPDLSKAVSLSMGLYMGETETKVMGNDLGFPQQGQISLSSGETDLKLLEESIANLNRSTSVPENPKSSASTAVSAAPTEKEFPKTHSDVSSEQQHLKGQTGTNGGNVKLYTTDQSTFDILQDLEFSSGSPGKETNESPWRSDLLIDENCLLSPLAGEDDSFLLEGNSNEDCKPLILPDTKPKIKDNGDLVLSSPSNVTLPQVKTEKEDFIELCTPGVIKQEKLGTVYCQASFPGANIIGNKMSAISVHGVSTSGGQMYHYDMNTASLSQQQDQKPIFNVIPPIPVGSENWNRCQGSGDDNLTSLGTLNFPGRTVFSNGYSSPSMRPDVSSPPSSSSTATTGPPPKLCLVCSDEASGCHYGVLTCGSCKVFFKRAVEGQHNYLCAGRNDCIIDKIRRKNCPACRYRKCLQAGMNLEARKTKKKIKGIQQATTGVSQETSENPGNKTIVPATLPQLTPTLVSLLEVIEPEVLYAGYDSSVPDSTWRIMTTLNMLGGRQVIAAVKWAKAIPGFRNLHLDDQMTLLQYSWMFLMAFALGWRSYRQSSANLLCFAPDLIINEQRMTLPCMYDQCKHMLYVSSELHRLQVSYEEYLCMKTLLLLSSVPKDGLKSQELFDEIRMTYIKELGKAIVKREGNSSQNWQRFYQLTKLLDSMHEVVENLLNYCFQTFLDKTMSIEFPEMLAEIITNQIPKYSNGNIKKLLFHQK

[6] = molecular target: Glucocorticoid receptor (Homo sapiens) (UniProt P04150); assay: GR-EFC Redistribution (AID 451; calls by dose curve; also: potency is read from the fitted curve at half-maximal effect); conditions: CHO-K1 GR-EFC translocation, beta-gal luminescence, 2 h
Procedure, shortened: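 Translocation of GR-ED fusion to nuclear EA restores b-gal, read by luminescence after 1 h room-temperature detection. Engineered CHO-K1 biosensor cells, 1,000/well, exposed 2 h at 37 C to titrations up to 46 uM final.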

[7] = molecular target: Mitogen-activated protein kinase 10 (Mus musculus) (UniProt Q61831); assay: JNK3 AlphaScreen Assay (AID 530); conditions: JNK3 lysate, c-Jun phosphorylation; series mostly up to 11.4 µM;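 also: kinase came from lysate of stimulated human HepG2 cells; signal reports phosphorylation of biotinylated GST-cJun 1-79 at Ser73 with 10 µM ATP; % is scaled to controls: 0 for no effect and ±100 for the full control effect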
Procedure, shortened: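 Kinase buffer: 20 mM Tris-HCl pH 7.6, 10 mM MgCl2, 1 mM DTT, 0.1 mM Na3VO4, 0.01% Tween-20; ATP 10 uM. Substrate biotin-GST-cJun(1-79), enzyme from activated HepG2 lysates. Detection by Ser73 phospho-antibody AlphaScreen.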

[8] = molecular target: 3',5'-cyclic-AMP phosphodiesterase 4B (Homo sapiens) (UniProt Q07343); assay: qHTS Assay for Inhibitors of PDE-IV (AID 607; active = well fitted activation curve with a large enough effect in the main read-out, with a control signal flat, not every such curve was filed as active; also: % of control where 0% means no effect); conditions: HEK293 ACTOne CNG channel cells, membrane potential fluorescence; series mostly up to 22.9 µM
Sequence of 3',5'-cyclic-AMP phosphodiesterase 4B (Homo sapiens) (Q07343 whole entry, looked up): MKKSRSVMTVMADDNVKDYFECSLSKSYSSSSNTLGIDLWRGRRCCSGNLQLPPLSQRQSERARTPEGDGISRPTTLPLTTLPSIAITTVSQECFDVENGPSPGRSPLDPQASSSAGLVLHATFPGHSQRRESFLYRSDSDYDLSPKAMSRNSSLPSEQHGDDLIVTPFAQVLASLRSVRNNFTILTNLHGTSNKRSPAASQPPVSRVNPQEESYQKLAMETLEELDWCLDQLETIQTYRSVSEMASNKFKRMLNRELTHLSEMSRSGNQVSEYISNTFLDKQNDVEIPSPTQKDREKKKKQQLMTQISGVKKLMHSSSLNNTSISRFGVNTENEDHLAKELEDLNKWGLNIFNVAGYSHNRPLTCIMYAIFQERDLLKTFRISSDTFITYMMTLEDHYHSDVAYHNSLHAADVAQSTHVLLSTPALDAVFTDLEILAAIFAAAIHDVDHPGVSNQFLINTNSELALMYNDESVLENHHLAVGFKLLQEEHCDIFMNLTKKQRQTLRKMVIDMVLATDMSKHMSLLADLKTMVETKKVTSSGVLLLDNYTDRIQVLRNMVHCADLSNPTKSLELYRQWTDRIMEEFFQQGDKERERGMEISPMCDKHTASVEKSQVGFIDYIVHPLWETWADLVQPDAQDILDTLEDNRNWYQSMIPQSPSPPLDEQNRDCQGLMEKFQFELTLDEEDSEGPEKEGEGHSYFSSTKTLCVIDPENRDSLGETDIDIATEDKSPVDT
Procedure, shortened: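 Live HEK293 cells with a modified cyclic nucleotide-gated (CNG) channel report intracellular cAMP via membrane-potential dye fluorescence (ex 535/em 590 nm). Endogenous PDE-IV was targeted. Compounds were tested at up to 22.9 uM final; RO 20-1724 100 uM served as control.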

[9] = molecular target: Cytochrome P450 2C19 (Homo sapiens) (UniProt P33261); assay: qHTS Assay for Inhibitors and Substrates of Cytochrome P450 2C19 (AID 899; active = well fitted curve in the direction sought with a large enough effect; an effect the other way counts as inactive or inconclusive; also: nearly all actives have a fitted effect of over 60% in size; also: potency is read from the fitted curve at half-maximal effect); conditions: recombinant CYP2C19, luciferin-H EGE luminescence; series mostly up to 11.4 µM
Sequence of Cytochrome P450 2C19 (Homo sapiens) (P33261 whole entry, looked up): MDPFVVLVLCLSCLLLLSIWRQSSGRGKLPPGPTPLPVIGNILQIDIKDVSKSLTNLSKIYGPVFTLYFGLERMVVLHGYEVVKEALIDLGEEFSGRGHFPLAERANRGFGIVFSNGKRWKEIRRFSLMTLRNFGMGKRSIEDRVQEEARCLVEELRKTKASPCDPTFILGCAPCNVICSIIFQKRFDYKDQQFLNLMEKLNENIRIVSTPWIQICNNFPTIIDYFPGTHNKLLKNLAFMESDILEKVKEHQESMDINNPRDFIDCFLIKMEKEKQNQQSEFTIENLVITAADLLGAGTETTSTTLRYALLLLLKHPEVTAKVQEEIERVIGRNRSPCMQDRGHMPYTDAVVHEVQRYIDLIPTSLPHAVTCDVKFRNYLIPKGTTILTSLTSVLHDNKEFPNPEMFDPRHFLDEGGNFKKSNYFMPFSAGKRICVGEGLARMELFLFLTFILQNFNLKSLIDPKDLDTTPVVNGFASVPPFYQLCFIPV
Procedure, shortened: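 5nM enzyme + 10uM Luciferin-H EGE (=KM), 50mM KPO4; cpd pin-transferred, 10 min 37C; NADPH regen, 60 min 37C; stopped w/ luciferin detection reagent, 20 min; luminescence. Normalized to 57uM ketoconazole (AC100).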

[10] = Stat Signaling Pathway (AID 446); conditions: ME-180 (cervical carcinoma) SIE beta-lactamase reporter, IL-6 stimulated, 5 h; at 7.69 µM (top of the series) unless noted;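 also: ME-180 cervical cancer cells given 40 pM IL-6 alongside compound; SIE-controlled beta-lactamase reporter measured as 460/530 nm FRET emission ratio; % is scaled to controls: 0 for no effect and ±100 for the full control effect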
Procedure, shortened: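 Overnight-plated ME-180 cells bearing a STAT Inducible Element beta-lactamase reporter; 5 h co-exposure to compound and 40 pM IL-6; values normalized to 300 pM IL-6 and 125 nM JAK inhibitor controls.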

[11] = molecular target: Cytochrome P450 2C9 (Homo sapiens) (UniProt P11712); assay: qHTS Assay for Inhibitors and Substrates of Cytochrome P450 2C9 (AID 883; active = well fitted curve in the direction sought with a large enough effect; an effect the other way counts as inactive or inconclusive; also: nearly all actives have a fitted effect of over 60% in size; also: potency is read from the fitted curve at half-maximal effect); conditions: recombinant CYP2C9, luciferin-H luminescence, 60 min; series mostly up to 11.4 µM
Sequence of Cytochrome P450 2C9 (Homo sapiens) (P11712 whole entry, looked up): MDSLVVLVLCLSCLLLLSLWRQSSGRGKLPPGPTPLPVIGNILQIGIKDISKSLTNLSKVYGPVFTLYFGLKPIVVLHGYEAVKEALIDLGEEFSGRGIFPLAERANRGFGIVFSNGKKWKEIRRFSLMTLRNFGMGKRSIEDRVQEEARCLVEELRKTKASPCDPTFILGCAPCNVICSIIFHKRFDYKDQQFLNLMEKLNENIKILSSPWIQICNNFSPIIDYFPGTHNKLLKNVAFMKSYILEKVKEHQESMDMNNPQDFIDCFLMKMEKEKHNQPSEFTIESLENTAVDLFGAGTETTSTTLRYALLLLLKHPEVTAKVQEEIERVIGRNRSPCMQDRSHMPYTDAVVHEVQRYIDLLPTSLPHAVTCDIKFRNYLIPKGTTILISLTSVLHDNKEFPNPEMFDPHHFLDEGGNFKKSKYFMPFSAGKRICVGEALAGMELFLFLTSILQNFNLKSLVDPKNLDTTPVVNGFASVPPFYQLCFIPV
Procedure, shortened: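 Inhibition of CYP2C9 is scored as loss of luminescence, with 57uM sulphaphenazole defining 100% inhibition. Substrate Luciferin-H is used at 100uM, equal to its KM; enzyme at 10nM in 25mM KPO4, 60 min at 37C with NADPH regeneration.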

[12] = molecular target: Cytochrome P450 3A4 (Homo sapiens) (UniProt P08684); assay: qHTS Assay for Activators of Cytochrome P450 3A4 (AID 885; active = well fitted curve in the direction sought with a large enough effect; an effect the other way counts as inactive or inconclusive; also: nearly all actives have a fitted effect of over 65% in size); conditions: recombinant CYP3A4, Luciferin-PPXE luminescence, 60 min; series mostly up to 11.4 µM
Sequence of Cytochrome P450 3A4 (Homo sapiens) (P08684 whole entry, looked up): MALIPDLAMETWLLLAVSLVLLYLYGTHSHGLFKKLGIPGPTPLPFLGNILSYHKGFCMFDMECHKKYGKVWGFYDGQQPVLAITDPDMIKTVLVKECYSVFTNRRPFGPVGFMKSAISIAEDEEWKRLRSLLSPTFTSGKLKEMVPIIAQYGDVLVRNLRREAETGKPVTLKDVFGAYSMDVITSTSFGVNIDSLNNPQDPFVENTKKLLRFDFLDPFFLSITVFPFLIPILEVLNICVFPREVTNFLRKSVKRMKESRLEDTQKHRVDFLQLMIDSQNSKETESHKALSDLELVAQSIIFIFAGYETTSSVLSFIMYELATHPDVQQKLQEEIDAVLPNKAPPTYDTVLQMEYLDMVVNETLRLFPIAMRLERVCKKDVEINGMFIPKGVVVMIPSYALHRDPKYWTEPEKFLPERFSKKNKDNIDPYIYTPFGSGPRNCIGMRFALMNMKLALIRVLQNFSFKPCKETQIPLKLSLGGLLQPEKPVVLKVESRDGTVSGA
Procedure, shortened: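 Using 20nM recombinant human CYP3A4 in potassium phosphate (200mM), substrate Luciferin-PPXE at 25uM, luminescent luciferin detection followed a 60-min RT NADPH reaction; data scaled to 57 uM ketoconazole.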

[13] = molecular target: Cytochrome P450 2D6 (Homo sapiens) (UniProt P10635); assay: qHTS Assay for Inhibitors and Substrates of Cytochrome P450 2D6 (AID 891; active = well fitted curve in the direction sought with a large enough effect; an effect the other way counts as inactive or inconclusive;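 also: luciferin methyl ether substrate demethylated by CYP2D6 with NADPH regeneration; % is scaled to controls: 0 for no effect and ±100 for the full control effect; nearly all actives have a fitted effect of over 60% in size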); conditions: recombinant CYP2D6, luciferin-ME EGE luminescence; series mostly up to 11.4 µM
Sequence of Cytochrome P450 2D6 (Homo sapiens) (P10635 whole entry, looked up): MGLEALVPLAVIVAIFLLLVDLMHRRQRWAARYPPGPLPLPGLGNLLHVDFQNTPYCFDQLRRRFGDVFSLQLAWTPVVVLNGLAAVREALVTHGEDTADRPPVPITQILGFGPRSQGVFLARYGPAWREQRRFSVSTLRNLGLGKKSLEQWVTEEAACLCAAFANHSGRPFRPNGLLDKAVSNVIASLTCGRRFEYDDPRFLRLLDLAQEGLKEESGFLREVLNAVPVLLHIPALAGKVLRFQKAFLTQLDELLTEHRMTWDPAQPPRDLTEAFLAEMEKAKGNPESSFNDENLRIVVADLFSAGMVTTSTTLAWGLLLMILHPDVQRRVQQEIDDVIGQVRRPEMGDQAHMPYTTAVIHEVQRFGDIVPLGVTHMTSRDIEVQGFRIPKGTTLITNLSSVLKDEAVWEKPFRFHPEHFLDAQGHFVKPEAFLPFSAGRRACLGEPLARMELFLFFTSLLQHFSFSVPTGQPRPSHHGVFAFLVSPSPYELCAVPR
Procedure, shortened: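 Luminescent read-out of luciferin formed by 5 nM human CYP2D6 demethylating 30 uM Luciferin-ME EGE (Km level) over 60 min at room temperature after NADPH regeneration addition. Data normalized to full inhibition by 1.43 uM quinidine.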

[14] = molecular target: ATP-dependent 6-phosphofructokinase (Trypanosoma brucei brucei) (UniProt O15648); assay: qHTS Assay to Find Inhibitors of T. brucei phosphofructokinase: hit validation (AID 492961; active = well fitted curve in the direction sought with a large enough effect; an effect the other way counts as inactive or inconclusive); conditions: T. brucei PFK, ADP-Glo luminescence; series mostly up to 51.4 µM
Procedure, shortened: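 In this biochemical qHTS validation, titrated compounds were tested against 1.25 nM PFK with 0.1 mM ATP and 0.5 mM F6P. Percent activity came from controls lacking or containing enzyme.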

[15] = qHTS profiling for inhibitors of Plasmodium falciparum proliferation (AID 504749; active = well fitted curve in the direction sought with a large enough effect; an effect the other way counts as inactive or inconclusive;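 also: 0% = DMSO vehicle and full inhibition = artemisinin control; nearly all actives have a fitted effect of over 60% in size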); conditions: P. falciparum in erythrocytes, SYBR Green DNA, 72 h, at 28.7 µM (top of the series)
Procedure, shortened: (§1)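 In a 72 h erythrocytic culture (37 C, humidified, 5% CO2) at 2.5% hematocrit and 0.3% starting parasitemia, compounds were tested; SYBR Green I in detergent lysis buffer stained parasite DNA overnight.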

[16] = test system: CP203; assay: as above; conditions: P. falciparum in erythrocytes, SYBR Green DNA, 72 h; series mostly up to 28.7 µM
Procedure, shortened: as §1

[17] = test system: DFO2036; assay: as above; conditions: P. falciparum in erythrocytes, SYBR Green DNA, 72 h; series mostly up to 28.7 µM
Procedure, shortened: as §1

[18] = test system: W2; assay: as above; conditions: P. falciparum in erythrocytes, SYBR Green DNA, 72 h; series mostly up to 28.7 µM
Procedure, shortened: as §1

[19] = molecular target: Cytochrome P450 3A4 (Homo sapiens) (UniProt P08684); assay: qHTS Assay for Inhibitors and Substrates of Cytochrome P450 3A4 (AID 884; active = well fitted curve in the direction sought with a large enough effect; an effect the other way counts as inactive or inconclusive; also: potency is read from the fitted curve at half-maximal effect; nearly all actives have a fitted effect of over 50% in size); conditions: recombinant CYP3A4, Luciferin-PPXE luminescence; series mostly up to 57.1 µM
Procedure, shortened: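 Luminescent readout of luciferin produced by CYP3A4 (20 nM) dealkylation of Luciferin-PPXE, 25 uM (its KM). NADPH-driven reaction ran 60 min at RT after 10 min compound preincubation; data scaled to 57 uM ketoconazole as 100% inhibition.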

O=C(O)[C@@H](O)[C@@H](O)[C@@H](O)[C@@H](O)c1nc2ccccc2s1
active: Potency [3] 3.98 µM | Potency [9] 3.16 µM
inactive: Potency [1] > 11.4 µM | activity change, negative = inhibition [2] 11.6% | activity change, negative = inhibition [4] -1.53% | Potency [5] > 46 µM | Potency [6] > 9.22 µM | Potency [7] | Potency [8]

c1ccc(NCCSc2nc3ccccc3s2)cc1
inactive: Potency [1] > 11.4 µM | activity change, negative = inhibition [2] 2.9% | activity change, negative = inhibition [4] -14.1% | Potency [5] > 46 µM | Potency [6] > 9.22 µM | Potency [7] | Potency [8]
active: Potency [3] 0.501 µM | Potency [9] 0.398 µM

CN(C)Cc1ccc(-c2cc3onc(-c4ccccc4)c3c(=O)n2C)cc1
inactive: Potency [1] > 11.4 µM | activity change, negative = inhibition [2] 12.1% | Potency [3] | activity, negative = inhibition [10] -3.19% | Potency [5] > 46 µM | Potency [6] > 9.22 µM | Potency [7] | Potency [8]

COC(=O)CC[C@@H](C)[C@H]1CC[C@H]2[C@H]3CC[C@H]4C[C@@H]5CC[C@@]4(C)C3(O5)[C@@H](Br)[C@@H](Br)[C@@]12C
active: Potency [11] 2.51 µM
inactive: Potency [1] > 11.4 µM | activity change, negative = inhibition [2] 21.4% | Potency [3] | activity change, negative = inhibition [4] 8.56% | Potency [5] > 46 µM | Potency [6] > 9.22 µM | Potency [8] | Potency [12]

ON(CCc1ccncc1)Cc1ccccc1
inactive: Potency [1] > 11.4 µM | activity change, negative = inhibition [2] -5.59% | activity change, negative = inhibition [4] 9.66% | Potency [5] > 46 µM | Potency [6] > 9.22 µM | Potency [7] | Potency [8] | Potency [12]
active: Potency [3] 1 µM | Potency [11] 3.98 µM | Potency [9] 0.316 µM

COc1cccc2c1C(=O)c1c(O)c3c(c(O)c1C2=O)C[C@](O)(C(=O)CO)C[C@@H]3O[C@H]1C[C@H](N)[C@@H](O)[C@H](C)O1
inactive: Potency [1] > 11.4 µM | activity change, negative = inhibition [2] 13.6% | Potency [3] | activity, negative = inhibition [10] 15.8% | Potency [5] > 46 µM | Potency [6] > 9.22 µM | Potency [7] | Potency [8] | Potency [11] | Potency [13] | Potency [9] | outcome [14] | activity, negative = inhibition ([15]; parasite line A) 6.65% | activity, negative = inhibition ([15]; parasite line B) 5.26% | Potency [16] | Potency [17] | Potency [18]

CCNc1ncc2nc(C)c(=O)n(Cc3cccc(OC)c3)c2n1
inactive: Potency [1] > 11.4 µM | activity change, negative = inhibition [2] -13.2% | activity change, negative = inhibition [4] -2.59% | Potency [5] > 9.22 µM | Potency [6] > 46 µM | Potency [7] | Potency [8] | Potency [12]
active: Potency [3] 3.16 µM | Potency [19] 7.94 µM
